These results are taken from PubChem BioAssay (NCATS).

In one assay the test system is CRL-7250. The assay can be described thus: Cytotoxic Profiling of Annotated Libraries Using Quantitative High-Throughput Screening (AID 1296008). For max response: % is set by controls: 0 for no effect and ±100 for the full control effect. Note: potency is the fitted concentration of half-maximal effect. The following applies: Five cell lines viability, CellTiter-Glo ATP luminescence, 48-72 h; max response: stronger effect = lower value. In short, it runs like this: (§1)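 Cells exposed to compounds for 48 or 72 hr at 37 degrees Celsius. Viability read as ATP-coupled luminescence with CellTiter-Glo after 10 min at room temperature.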
In general terms: ATP-based viability assays read luminescence as a measure of living cells.

The next assay concerns HEK293. The assay is described as above. The note with it: Five cell lines viability, CellTiter-Glo ATP luminescence, 48-72 h; max response: stronger effect = lower value. The method in brief: as §1
Assay [1] deals with HaCat. Described as above. The note with it: Five cell lines viability, CellTiter-Glo ATP luminescence, 48-72 h; max response: stronger effect = lower value. In short, it runs like this: as §1
In the next assay the test system is NIH3T3. The assay is described as above. The following applies: Five cell lines viability, CellTiter-Glo ATP luminescence, 48-72 h; max response: stronger effect = lower value. The method in brief:
as §1

Assay [2] concerns HACAT. The experiment in a line: qHTS assay to identify novel small-molecules to repurpose for Merkel cell carcinoma treatment (AID 1296009). The following applies: MCC and control cell lines, CellTiter-Glo viability, 72 h; at 44.8 µM (top of the series) unless noted. The method in brief:
(§2)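 Dose-response viability screen; 72 hr exposure at 37 degree celsius; CellTiter-Glo added, 10 min room temperature, luminescence read; RLUs scaled between no-cell and DMSO wells.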
On the technique in general: qHTS replaces the single test concentration by a dilution series.

The next assay deals with HEK293T. The assay is described as above. The following applies: MCC and control cell lines, CellTiter-Glo viability, 72 h; series mostly up to 44.8 µM. The method in brief: as §2
For a further assay, the system named is KB-3-1. The experiment in a line: Cytotoxic Profiling of Annotated Libraries Using Quantitative High-Throughput Screening (AID 1296008). For max response: % is set by controls: 0 for no effect and ±100 for the full control effect. Note: potency is the fitted concentration of half-maximal effect. The note with it: Five cell lines viability, CellTiter-Glo ATP luminescence, 48-72 h; max response: stronger effect = lower value. The method in brief: as §1
A further assay concerns TAB165. The experiment in a line: qHTS profiling for inhibitors of Plasmodium falciparum proliferation (AID 504749).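 Note: 0% = DMSO vehicle and full inhibition = artemisinin control.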 The following applies: P. falciparum in erythrocytes, SYBR Green DNA, 72 h; series mostly up to 28.7 µM. In short, it runs like this: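 Each compound contacts P. falciparum-infected red blood cells for 72 h at 37 C; lysis buffer (Tris, EDTA, saponin, Triton X, SYBR Green I) is added and fluorescence measured next morning; values normalized to controls.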

Several values for one entry are separate records, joined by “and”; a condition that tells them apart may be missing. Equal values may be shown once. Records with an inconclusive call do not appear. Unmarked numbers belong to inactive results. Activity calls are given as the source filed them. Calls come from the whole dose curve; as a rule, active = well fitted inhibition curve with a large enough effect; inconclusive = small, poorly fitted or top-dose-only effect; inactive = flat fitted curve, though single readings scatter.
Note: nearly all actives have a fitted effect of over 60% in size.

As to `OC[C@H]1O[C@@H](Oc2ccc3c(c2)OC[C@H]2c4cc5c(cc4O[C@@H]32)OCO5)[C@H](O)[C@@H](O)[C@@H]1O`, the max response in the assay on CRL-7250 is -1.83%; with NIH3T3, 0.631%. Further, the outcome with HEK293 and in the assay with HaCat [1] was inactive. For the same compound, the outcome in the assay with HACAT [2] is “inactive [at 17.4 µM]”. In addition, the Potency entry in the assay on HEK293T was “inactive”.
As to `OC[C@H]1O[C@@H](n2cnc3c2NC=NC[C@H]3O)C[C@@H]1O`, the max response in the assay on CRL-7250 is 4.05%; with KB-3-1 it was -3.14% and 0.256%; in the assay with NIH3T3, -9.01%. Also, the result in the assay on HEK293 was inactive. Also, in the assay with HEK293T, the Potency entry is “inactive”.
On to `CC(NCc1ccc(OCc2cccc(F)c2)cc1)C(N)=O` (centres undefined), for which the compound was classed as inactive in the assay with CRL-7250, in the assay with HEK293, in the assay on HaCat [1], in the assay on NIH3T3 and with HACAT [2]. In addition, the Potency entry in the assay on HEK293T is “inactive”.
As to `CCOC(=O)N1CCC(NCCNC(=O)c2ccccc2C)CC1`, the max response with CRL-7250 was 3.66%; with HaCat [1], -7.3%. In addition, the compound was called inactive in the assay on HEK293 and in the assay on NIH3T3. Besides, the Potency result in the assay with HEK293T is “inactive”.
On to `CCC(CC)n1ccc2c(C(=O)NCc3c(C)cc(C)[nH]c3=O)cc(C#N)cc21`, for which the values for the max response in the assay on CRL-7250 and in the assay on NIH3T3 were -1.01% and -0.643%, respectively. The outcome with HEK293, in the assay on HaCat [1] and with HACAT [2] was inactive. The Potency entry in the assay with HEK293T was “inactive”.
With `Cc1ccc(C(=O)Nc2ccc(Oc3cc4cnn(C)c4cc3-c3cn[nH]c3)c(F)c2)c(=O)n1-c1ccc(F)cc1`, the Potency was 4.67 µM (active) with CRL-7250; 5.8 µM (active) and 3.31 µM (active) with HEK293; 16.6 µM (active) in the assay on HaCat [1]; 4.11 µM (active) in the assay on NIH3T3.
In the case of `CC1=CC2(O)/C=C/C(C)(O)CC(O)/C=C/C(=O)OC23C(=O)NC(CC(C)C)C3C1C` (centres undefined), in the assay on CRL-7250, the max response is -2.92%. The result with HEK293, in the assay with HaCat [1] and in the assay with NIH3T3 was inactive. Besides, the outcome with HACAT [2] was “inactive [at 17.4 µM]”. Further, in the assay with HEK293T, the Potency entry was “inactive”.
With `C[C@@H]1C[C@H]2[C@@H]3CCC4=CC(=O)C=C[C@]4(C)[C@@]3(F)[C@@H](O)C[C@]2(C)[C@@]1(O)C(=O)COP(=O)(O)O`, the max response in the assay with CRL-7250 was -4.68%; in the assay on HEK293 it was 4.74%; with KB-3-1, 13.8%. The outcome in the assay on KB-3-1 was inactive.
Consider `COc1ccc2c(c1)O[C@H](O[C@@H]1O[C@H](CO)[C@@H](O)[C@H](O)[C@H]1O)C(=O)N2`, for which the call in the assay with CRL-7250, in the assay on HEK293 and in the assay on NIH3T3 was inactive. Moreover, the max response with HaCat [1] was -4.71%. The Potency entry with HEK293T was “inactive”.
On to `C=C(C)C(C)C1OC23CC4(CO2)C(CCC2C5(C)CCC(OC6OCC(O)C(OC7OC(CO)C(O)C(OC8OCC(O)C(O)C8O)C7O)C6OC6OC(CO)C(O)C6O)C(C)(C)C5CCC24C)C3C(C)(O)C1OC(C)=O` (centres undefined), for which the max response was -0.008% with CRL-7250 and -2.26% with NIH3T3. Also, the outcome in the assay with HEK293 and in the assay with HaCat [1] was inactive. Besides, the outcome in the assay on HACAT [2] and with HEK293T was “inactive [at 9.27 µM]” in each case.
Take `CC(C(=O)O)C1CCC2(C)C3C(=O)C=C4C(CCC(=O)C4(C)C)C3(C)CCC12C` (centres undefined): the max response was 0.281% in the assay with CRL-7250 and -2.22% with HaCat [1]. For the same compound, the call in the assay with HEK293 and with NIH3T3 was inactive. The Potency entry in the assay with HEK293T is “inactive”.
On to `Cc1nnc(C(C)C)n1C1CC2CCC(C1)N2CC[C@H](NC(=O)C1CCC(F)(F)CC1)c1ccccc1` (some centres undefined), for which the outcome in the assay on CRL-7250, in the assay on HEK293, in the assay with HaCat [1], with NIH3T3 and with HACAT [2] was inactive. In the assay with HEK293T, the Potency entry was “inactive”.
Regarding `C=C1CCC2[C@@](C)(C=O)CCC[C@]2(C)[C@H]1CC/C(C)=C/CO` (some centres undefined), the result with CRL-7250 and with HEK293 was inactive. Moreover, the max response with HaCat [1] was 3.6%; in the assay with NIH3T3, 1.05%. In the assay with HEK293T, the Potency result was “inactive”.
Regarding `C[C@@H](Nc1cc(NS(=O)(=O)N2CCC2)nc(SCc2cccc(F)c2F)n1)[C@@H](O)CO`, the max response is 3.18% in the assay with CRL-7250 and 1.29% in the assay on HaCat [1]. Moreover, the compound was called inactive in the assay on HEK293 and in the assay on NIH3T3. In addition, the Potency result in the assay on HEK293T is “inactive”.
Turning to `CC(=O)O[C@@H]1[C@@H](OC(=O)/C=C/c2ccccc2)[C@H](C)O[C@@H](O[C@H]2[C@@H]3C=CO[C@@H](O[C@@H]4O[C@H](CO)[C@@H](O)[C@H](O)[C@H]4O)[C@@H]3[C@@]3(CO)O[C@@H]23)[C@@H]1OC(C)=O`, the max response is -9.67% in the assay on CRL-7250 and -6.34% in the assay with HaCat [1]. Moreover, the compound was classed as inactive in the assay on HEK293 and in the assay with NIH3T3. Further, the Potency result with HEK293T was “inactive”.
Take `C=C1CC23CCC4[C@@](C)(CCC[C@@]4(C)C(=O)O)C2CCC1C3` (some centres undefined): the max response was -2.77% with CRL-7250, -11.3% in the assay with HaCat [1] and 3.55% in the assay with NIH3T3. Moreover, the result in the assay on HEK293 was inactive. For the same compound, the Potency entry in the assay with HEK293T was “inactive”.
Turning to `CC(Oc1ccccc1)C(=O)N[C@@H]1C(=O)N2[C@@H]1SC(C)(C)[C@@H]2C(=O)O` (some centres undefined), the max response with KB-3-1 was -0.849%.
The same measure, in the same setting: the same measure for `CC(C)C(=O)OCC(=O)[C@@]12O[C@H](C3CCCCC3)O[C@@H]1C[C@H]1[C@@H]3CCC4=CC(=O)C=C[C@]4(C)[C@H]3[C@@H](O)C[C@@]12C`: -5.72%; for `CCCC(=O)O[C@]1(C(=O)COC(C)=O)CC[C@H]2[C@@H]3C[C@H](F)C4=CC(=O)C=C[C@]4(C)[C@@]3(F)[C@@H](O)C[C@@]21C`: 20.2%.
The same measure, in the same setting: the same measure for `C[C@H](CCC(=O)O)[C@H]1CC[C@H]2[C@@H]3[C@H](O)C[C@@H]4C[C@H](O)CC[C@]4(C)[C@H]3CC[C@]12C`: 0.682%.
For the compound `COc1cc2c(cc1O)CCN[C@]21CS[C@@H]2c3c(OC(C)=O)c(C)c4c(c3[C@H](COC1=O)N1[C@@H]2[C@H]2c3c(cc(C)c(OC)c3O)C[C@@H]([C@@H]1O)N2C)OCO4`, in the assay on KB-3-1, the Potency was 5.2 nM (active) and 28.2 nM (active).
In the case of `CC(=O)OCC(=O)[C@@]1(O)CC[C@H]2[C@@H]3C[C@H](C)C4=CC(=O)C=C[C@]4(C)[C@H]3[C@@H](O)C[C@@]21C`, the max response in the assay with KB-3-1 was 15.9%.
On the same count and under the same terms, the same measure for `CC[C@@H](C(=O)[C@@H](C)[C@@H](O)[C@H](C)CCc1ccc(C)c(O)c1C(=O)O)[C@H]1O[C@](CC)([C@H]2CC[C@](O)(CC)[C@H](C)O2)C[C@@H]1C`: 10.1%; for `CCCC(=O)Nc1ncnc2c1ncn2[C@@H]1O[C@@H]2COP(=O)(O)O[C@H]2[C@H]1OC(=O)CCC`: -5.3%.
On to `CC[C@H]1OC(=O)C[C@@H](O)[C@H](C)[C@@H](O[C@@H]2O[C@H](C)[C@@H](O)[C@H](N(C)C)[C@H]2O)[C@@H](CCN2C[C@H](C)C[C@H](C)C2)C[C@@H](C)C(=O)/C=C/C(C)=C/[C@@H]1CO[C@@H]1O[C@H](C)[C@@H](O)[C@@H](OC)[C@H]1OC`, for which the max response was 1.46% in the assay on CRL-7250; 2.68% and 4.42% in the assay with KB-3-1. Besides, the call in the assay on HaCat [1], in the assay with NIH3T3 and with HACAT [2] was inactive.
As for `CC(C)N=c1cc2n(-c3ccc(Cl)cc3)c3ccccc3nc-2cc1Nc1ccc(Cl)cc1`, in the assay on TAB165, the Potency result was “inactive”. Moreover, the max response in the assay with KB-3-1 was 6.76%.
